These results are taken from PubChem BioAssay (NCATS).

Results filed as inconclusive are left out. A number with no mark means an inactive call. Activity calls are given as the source filed them. Unless noted, calls come from the whole dose curve; as a rule, active = well fitted curve in the direction sought with a large enough effect; inconclusive = small, poorly fitted or top-dose-only effect, or another doubt; inactive = no such curve, though single readings can be large; an effect the other way counts as inactive or inconclusive. Bridge positions count the residues as written; N and C are the ends. Square brackets hold non-standard residues; d marks the D form. Peptide text beside a SMILES is read from it. * marks the point of attachment. Octanoyl(6-Me) = CCC(C)CCCCC(=O)*; Dab = NCC[CH](N)C(=O)O

Assay [1] in a line: Cell Viability - BJ (AID 421; calls by dose curve;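 note: potency is the fitted concentration of half-maximal effect; cells exposed to compound for 40 hours at 37 °C before readout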). Particulars: BJ fibroblast viability, qHTS. Summed up: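 Cytotoxicity as drop in intracellular ATP (CellTiter-Glo, 20 min RT) after 40 hr compound exposure of BJ fibroblasts at 37 °C. Titrations scaled between DMSO and 100 uM tamoxifen, Hill-fitted for AC50.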
For orientation: Quantitative high-throughput screening tests each substance at several concentrations.

The nature of assay [2]: Cell Viability - LYMP2-004 (AID 966). Note: nearly all actives have a fitted effect of over 65% in size. Particulars: LYMP2-004 lymphoblastoid cell viability, qHTS; series mostly up to 92.2 µM. The gist of the method:
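Lymphoblastoid LYMP2-004 cells, 2500 per well, were preincubated for 5 hr and then treated with compound for 24 h at 37 C in complete medium. Viability was read as cellular ATP by CellTiter-Glo luminescence, and AC50 values were taken from Hill fits to concentration-response data.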

Assay [3] in a line: Cell Viability - LYMP2-009 (AID 968). Note: nearly all actives have a fitted effect of over 55% in size. Conditions: LYMP2-009 lymphoblastoid cell viability; series mostly up to 92.2 µM.
For assay [4], the target named is Estrogen receptor (Homo sapiens) (UniProt P03372). The assay can be described thus: qHTS assay for small molecule antagonists of estrogen receptor alpha signaling (AID 588513; active = well fitted curve in the direction sought with a large enough effect in the signal ratio, with a control signal flat, not every such curve was filed as active; the % refers to the signal ratio). Particulars: ER-alpha-UAS-bla HEK293, beta-lactamase ratio, antagonist mode; series mostly up to 76.9 µM. Summed up:
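Beta-lactamase reporter, antagonist mode, HEK 293 GripTite cells; 0.5nM E2 stimulus, 18 h, 37 C; CCF4 dye 2 h RT; fluorescence. IC50 and efficacy from Hill fits, normalized to E2 and DMSO.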

For assay [5] the target is unchanged. The assay can be described thus: qHTS assay for small molecule agonists of estrogen receptor alpha signaling (AID 588514; calls by dose curve; note: nearly all actives have a fitted effect of over 70% in size). Conditions: ER-alpha-UAS-bla HEK293, beta-lactamase ratio, 18 h; series mostly up to 76.8 µM. Summed up: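 ER-alpha-UAS-bla GripTite HEK293 cells, 5000/well in 2% charcoal/dextran-stripped FBS medium, treated with compound titrations 18 h at 37 C. CCF4 beta-lactamase read by fluorescence after 2 h RT; normalised to 20 nM 17-beta-estradiol (100%) and DMSO (0%), Hill fit for EC50 and efficacy.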

Assay [6] in a line: qHTS assay for small molecule agonists of the antioxidant response element (ARE) signaling pathway (AID 651741; active = well fitted activation curve with a large enough effect in the signal ratio; the % refers to the signal ratio). Conditions: HepG2 ARE-bla reporter, beta-lactamase FRET ratio, 16 h; series mostly up to 96 µM. Summed up: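 Compounds in DMSO are pinned onto HepG2 ARE-bla cells (2,000/well) that were preincubated 5 h; plates stay 16 h at 37 C, then beta-lactamase activity is detected with LiveBLAzer B/G substrate by fluorescence.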

The test system of the next assay is 3D7. Nature of the assay: qHTS profiling for inhibitors of Plasmodium falciparum proliferation (AID 504749). Note: nearly all actives have a fitted effect of over 60% in size. Note: potency is the fitted concentration of half-maximal effect. Particulars: P. falciparum in erythrocytes, SYBR Green DNA, 72 h; series mostly up to 28.7 µM. The gist of the method:
(§1)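 Parasite proliferation within erythrocytes, 72 h exposure. Endpoint: SYBR Green I fluorescence after overnight lysis at room temperature. Controls: 0.29 uM artemisinin, DMSO.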

The test system of the next assay is CP185. The assay is described as above. Particulars: P. falciparum in erythrocytes, SYBR Green DNA, 72 h; series mostly up to 28.7 µM. Summed up: as §1
The test system of a further assay is CP250. Described as above. Particulars: P. falciparum in erythrocytes, SYBR Green DNA, 72 h; series mostly up to 28.7 µM. Summed up: as §1
A further assay has as its system FAB9. Described as above. Conditions: P. falciparum in erythrocytes, SYBR Green DNA, 72 h; series mostly up to 28.7 µM. Summed up: as §1
A further assay has as its system PC49. Described as above. Particulars: P. falciparum in erythrocytes, SYBR Green DNA, 72 h; series mostly up to 28.7 µM. The gist of the method: as §1
Assay [7] can be described thus: S16 Schwann cell viability assay (CellTiter-Glo assay) (AID 624031). Note: nearly all actives have a fitted effect of over 70% in size. Note: potency is the fitted concentration of half-maximal effect. Conditions: S16 rat Schwann cells viability, 24 h; series mostly up to 57.5 µM. Summed up:
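Parental S16 cells, 24 h compound, 37 °C. ATP-luminescence viability; DMSO = 0% activity, empty wells as reference; curves classified by fit quality and efficacy.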
For orientation: ATP-based viability assays read luminescence as a measure of living cells.

The next assay has as its system TAB113. The assay can be described thus: qHTS profiling for inhibitors of Plasmodium falciparum proliferation (AID 504749). Note: nearly all actives have a fitted effect of over 60% in size. Note: potency is the fitted concentration of half-maximal effect. Conditions: P. falciparum in erythrocytes, SYBR Green DNA, 72 h; series mostly up to 28.7 µM. Summed up: as §1
Assay [8] addresses ATP-dependent 6-phosphofructokinase (Trypanosoma brucei brucei) (UniProt O15648). The assay can be described thus: qHTS Assay to Find Inhibitors of T. brucei phosphofructokinase: hit validation (AID 492961).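 Note: luminescence reports ADP formed as PFK phosphorylates fructose-6-phosphate with ATP.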 Particulars: T. brucei PFK, ADP-Glo luminescence; series mostly up to 51.4 µM. The gist of the method:
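PFK 1.25 nM, F6P 0.5 mM, ATP 0.1 mM, MgCl2 5 mM, 0.1 M TEA pH 8.0, Tween20 0.01%, BSA 0.1%; 45 min RT. ADP-Glo two-step detection, luminescence. qHTS titration; curve fitting with curve-class categorization.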

The next assay concerns P93_24. The assay can be described thus: qHTS profiling for inhibitors of Plasmodium falciparum proliferation (AID 504749). Note: nearly all actives have a fitted effect of over 60% in size. Note: potency is the fitted concentration of half-maximal effect. Conditions: P. falciparum in erythrocytes, SYBR Green DNA, 72 h; series mostly up to 28.7 µM. The gist of the method:
as §1

Assay [9] concerns the target Vitamin D3 receptor (Homo sapiens) (UniProt P11473). Nature of the assay: qHTS assay for small molecule antagonists of vitamin D receptor signaling (AID 588541; calls by dose curve;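 note: receptor activated by calcitriol during compound treatment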). Conditions: HEK293T VDR-UAS-bla, beta-lactamase ratio, antagonist mode; series mostly up to 76.7 µM. The gist of the method:
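VDR-UAS-bla HEK293T cells (2000/well, 2% charcoal-stripped FBS) were treated with titrated compounds plus 1-alpha,25-dihydroxyvitamin D3 (50 nM or 3 nM final) for 16 h at 37 C. CCF4 beta-lactamase fluorescence was read; Hill fits gave IC50.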

Assay [10] has the same target. Nature of the assay: qHTS assay for small molecule agonists of vitamin D receptor signaling (AID 588543; calls by dose curve). Particulars: HEK293T VDR-UAS-bla, beta-lactamase ratio, 16 h; series mostly up to 76.8 µM. Summed up: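 β-lactamase reporter, VDR-UAS-bla HEK293T, agonist mode. Cells plated 5 h at 37 °C, compound titration 16 h at 37 °C, CCF4 dye 2 h RT, ratio 460/530 nm. Hill fit → EC50, efficacy vs 50 nM 1α,25-(OH)2D3.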

A short description of assay [11]: qHTS assay for small molecule disruptors of the mitochondrial membrane potential - 1 hr assay (AID 651754; calls by dose curve; note: nearly all actives have a fitted effect of over 35% in size). Conditions: series mostly up to 92.2 µM. Summed up: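 HepG2 cells, attached overnight, were exposed to compound for 1 hr at 37C, then stained 30 min with a potentiometric dye. Ratio of red aggregate (590nm) to green monomer (535nm) fluorescence reports membrane potential; collapse shifts signal toward green.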

Assay [12] is described as follows: Cell Viability - LYMP2-013 (AID 970). Note: nearly all actives have a fitted effect of over 55% in size. Conditions: LYMP2-013 lymphoblastoid cells viability; series mostly up to 92.2 µM. The gist of the method:
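Human lymphoblastoid LYMP2-013 cells, 2500/well, treated 24 h at 37 C in complete medium; viability as intracellular ATP by CellTiter-Glo luminescence after 30 min. AC50 from Hill fits of qHTS concentration-response.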

Assay [13] is described as follows: Cell Viability - LYMP2-016 (AID 984).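 Note: cells exposed to compound for 24 hours at 37 °C; nearly all actives have a fitted effect of over 55% in size.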 Conditions: LYMP2-016 lymphoblastoid cell viability, qHTS; series mostly up to 92.2 µM. The gist of the method: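 qHTS, 1536-well: 2500 LYMP2-016 cells/well, 5 hr 37 C, compound added, 24 hr 37 C, CellTiter-Glo 30 min RT, luminescence. Tetraoctylammonium bromide positive control. AC50 via Hill fit.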

Estrogen receptor (Homo sapiens), sequence (P03372 whole entry, looked up): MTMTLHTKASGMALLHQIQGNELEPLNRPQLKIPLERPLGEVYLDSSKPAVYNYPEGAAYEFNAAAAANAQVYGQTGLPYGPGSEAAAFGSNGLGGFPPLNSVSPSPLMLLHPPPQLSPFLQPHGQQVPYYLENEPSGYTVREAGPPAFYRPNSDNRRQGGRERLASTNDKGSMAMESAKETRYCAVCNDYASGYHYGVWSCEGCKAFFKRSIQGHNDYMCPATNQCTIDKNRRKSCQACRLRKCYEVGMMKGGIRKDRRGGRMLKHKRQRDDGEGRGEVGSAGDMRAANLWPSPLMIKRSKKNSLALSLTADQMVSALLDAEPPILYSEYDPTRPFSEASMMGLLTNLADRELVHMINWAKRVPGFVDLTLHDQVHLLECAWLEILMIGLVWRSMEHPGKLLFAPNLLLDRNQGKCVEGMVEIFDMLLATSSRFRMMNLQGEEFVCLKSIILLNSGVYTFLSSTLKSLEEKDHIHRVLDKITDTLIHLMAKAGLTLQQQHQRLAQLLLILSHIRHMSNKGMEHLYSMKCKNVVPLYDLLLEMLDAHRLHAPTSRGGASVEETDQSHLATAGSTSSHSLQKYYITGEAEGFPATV
Vitamin D3 receptor (Homo sapiens), sequence (P11473 whole entry, looked up): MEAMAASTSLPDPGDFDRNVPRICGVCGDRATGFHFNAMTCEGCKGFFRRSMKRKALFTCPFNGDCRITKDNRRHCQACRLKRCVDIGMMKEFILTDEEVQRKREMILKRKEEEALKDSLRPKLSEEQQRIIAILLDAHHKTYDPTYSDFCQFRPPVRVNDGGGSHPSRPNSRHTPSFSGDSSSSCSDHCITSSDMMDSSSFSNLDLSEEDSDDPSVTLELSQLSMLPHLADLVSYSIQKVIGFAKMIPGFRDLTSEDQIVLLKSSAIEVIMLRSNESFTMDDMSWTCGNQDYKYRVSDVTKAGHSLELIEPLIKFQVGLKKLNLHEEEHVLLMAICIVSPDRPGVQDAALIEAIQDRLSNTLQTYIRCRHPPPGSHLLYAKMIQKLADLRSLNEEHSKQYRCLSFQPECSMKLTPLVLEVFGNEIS
ATP-dependent 6-phosphofructokinase (Trypanosoma brucei brucei), sequence (O15648 whole entry, looked up): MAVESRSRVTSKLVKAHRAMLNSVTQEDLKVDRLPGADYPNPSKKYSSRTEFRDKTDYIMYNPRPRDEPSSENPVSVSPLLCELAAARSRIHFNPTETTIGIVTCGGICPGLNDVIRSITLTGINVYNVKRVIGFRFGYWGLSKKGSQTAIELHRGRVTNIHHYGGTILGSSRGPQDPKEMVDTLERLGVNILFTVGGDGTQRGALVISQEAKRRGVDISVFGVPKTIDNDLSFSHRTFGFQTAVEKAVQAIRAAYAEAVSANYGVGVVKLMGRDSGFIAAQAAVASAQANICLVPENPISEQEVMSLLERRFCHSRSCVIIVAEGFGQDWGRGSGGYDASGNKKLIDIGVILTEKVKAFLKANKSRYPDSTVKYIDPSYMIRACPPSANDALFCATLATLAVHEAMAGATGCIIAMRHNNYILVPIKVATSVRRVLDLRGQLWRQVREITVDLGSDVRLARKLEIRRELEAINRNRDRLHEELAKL

`O=C(O)c1ccccc1C(c1ccc(O)cc1)c1ccc(O)cc1`: in assay [1], the Potency is more than 92 µM. Also, the Potency result in [2], in assay [3], in [4], in [5] and in assay [6] was “inactive” each time.
Turning to `CCC(C)CCCCC(=O)NC(CCN)C(=O)NC(C(=O)NC(CCN)C(=O)NC1CCNC(=O)C(C(C)O)NC(=O)C(CCN)NC(=O)C(CCN)NC(=O)C(CC(C)C)NC(=O)C(Cc2ccccc2)NC(=O)C(CCN)NC1=O)C(C)O` (stereo not drawn) ({Octanoyl(6-Me)}-[Dab]T[Dab][Dab][Dab]FL[Dab][Dab]T; lactam 4-C; configuration not given here), the Potency entry with 3D7, with CP185, in the assay with CP250, with FAB9 and with PC49 was “inactive” each time.
Take `CC(C)(CO)C(O)C(=O)NCCCC(=O)O` (stereo not drawn): the Potency result (in [7]; in the assay on FAB9; in the assay on PC49; in the assay with TAB113) was “inactive” each time.
`CC1CCC(C(C)C)C(OC(=O)c2ccccc2O)C1` (stereo not drawn): the compound was classed as inactive in [8]. For the same compound, the Potency entry (in [7]; in the assay with 3D7; in the assay with CP185; in the assay with CP250; in the assay on FAB9; in the assay with P93_24) was “inactive” in each case. Also, the Potency result with PC49 and with TAB113 was “inactive” in each case.
In the case of `CC(=O)O[C@@]12CO[C@@H]1C[C@H](O)[C@@]1(C)C(=O)[C@H](O)C3=C(C)[C@@H](OC(=O)C(O)[C@@H](NC(=O)OC(C)(C)C)c4ccccc4)C[C@@](O)([C@@H](OC(=O)c4ccccc4)[C@H]21)C3(C)C` (stereo partly drawn), in assay [8], the compound was classed as inactive. Further, the Potency is 0.0251 µM (active) with 3D7, 0.0251 µM (active) in the assay on CP185, 0.0562 µM (active) in the assay with P93_24 and 0.0316 µM (active) with TAB113.
As to `CC1(C)S[C@@H]2[C@H](NC(=O)COc3ccccc3)C(=O)N2[C@H]1C(=O)O`, the compound was called inactive in [8], in assay [9] and in assay [10]. The Potency entry in the assay with 3D7, in the assay with CP185, in the assay with CP250, with FAB9, in the assay on P93_24 and with PC49 was “inactive” each time. In the assay with TAB113, the Potency result is “inactive”.
Turning to `O=C1CCc2ccccc2O1`, in assay [1], the Potency is more than 92 µM. Also, the Potency entry in assay [2], in [3], in [4] and in [11] was “inactive” each time. Further, in assay [10], the outcome was inactive.
With `c1ccc2scnc2c1`, the Potency entry in assay [3], in assay [12], in [4], in assay [5] and in assay [11] was “inactive” each time. The outcome in [9] and in [10] was inactive.
Consider `O=S(=O)(O)c1ccccc1`, for which the Potency result in assay [2], in assay [3], in assay [12], in assay [13], in assay [6] and in assay [11] was “inactive” in each case. For the same compound, the outcome in [9] and in assay [10] was inactive.
Consider `CCN1/C(=C/C=C/C=C/c2sc3ccccc3[n+]2CC)Sc2ccccc21`, for which the Potency is 7.21 µM (active) in [7]; 2 µM (active) in the assay with 3D7; 3.98 µM (active) in the assay with CP185; 3.98 µM (active) in the assay on CP250; 3.16 µM (active) in the assay on FAB9; 3.55 µM (active) with P93_24. Further, the Potency in the assay with PC49 was 5.62 µM (active); in the assay on TAB113, 5.01 µM (active).
